Hits are enriched below; roughly 7.3% of the tested compounds scored in any of these assays.
HCV inh: blocks hepatitis C virus; Huh7.5.1 HCVcc-Cre infection, luciferase reporter, 44 h; Potency, µM (series often up to 41.8 µM), inactives show at the top dose activity change, negative = inhibition, usual class: inhibitors; 340,000 tested, 3.4% active; active = well fitted inhibition curve with a large enough effect; inconclusive = small, poorly fitted or top-dose-only effect, or another doubt; inactive = no such curve, though single readings can be large or run the other way; note: potency is the fitted concentration of half-maximal effect
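Reporter virus HCVcc-Cre (~0.5 moi) infects cells exposed to compound; seeding density 1,000 cells/well with 4 h settling beforehand. Luminescence, 15 sec read, taken 44 h post-infection following a 15 min RT substrate incubation.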
Vaccinia mCherry: inhibitors of vaccinia virus infection (mCherry reporter signal) | Vaccinia virus mCherry reporter infection, fluorescence | 310,000 tested, 0.63% active | AID 720579 | Potency, µM (top dose mostly 36.5 µM), for the others: top-dose activity change, negative = inhibition, hits mostly inhibitors; calls by dose curve; tested in A549 cells; note: potency is the fitted concentration of half-maximal effect; nearly all actives have a fitted effect of over 35% in size
FMDV inh: antivirals against foot and mouth disease virus; FMDV antiviral cell-based qHTS; Potency, µM (highest dose often 57.9 µM), for the others: at the top dose activity change, negative = inhibition, most hits filed as inhibitors; 410,000 tested, 1.2% active; AID 1159524; calls by dose curve; tested in HEK293T cells; note: read-out not given here; potency is the fitted concentration of half-maximal effect; nearly all actives have a fitted effect of over 45% in size
HCMV inh: blocks human cytomegalovirus replication; HFF cells, HCMV-luciferase reporter, 72 h; stronger effect = lower value; activity change, negative = inhibition, % at 57.5 µM; 410,000 tested, 4.5% active; AID 1259415; in the data active = activity change below about -60%; inconclusive = no clear call, values can overlap the other calls; inactive = above about -39%
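Screen run at 2 compound doses on HFFs infected with reporter HCMV, MOI 1 PFU/cell. Luciferase activity from cell lysates at 72 h post infection gave inhibition relative to buffer-only and Salinomycin wells.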
VACV Venus inh: inhibitors of vaccinia virus (Venus reporter). Vaccinia virus Venus reporter expression, fluorescence. Potency, µM (series often up to 36.5 µM), inactives show at the top dose activity change, negative = inhibition, actives largely listed as inhibitors. 330,000 tested, 0.46% active; calls by dose curve; tested in A549 cells; note: potency is the fitted concentration of half-maximal effect; nearly all actives have a fitted effect of over 30% in size
Starred values were filed as active, the others as inactive; i = inactive; u = inconclusive; x = no result given; ! = not active in a repeat; [ ] = another dose, or the depositor's remark. % is set by controls: 0 for no effect and ±100 for the full control effect.

SMILES | HCV inh | Vaccinia mCherry | FMDV inh | HCMV inh | VACV Venus inh
O=C(NCc1ccccc1Cl)C(=O)NCC(c1ccco1)S(=O)(=O)c1cccs1 (stereo unspecified) | x | -18% | 0% | 5 | -10%
COC(=O)c1ccccc1NC(=S)N(Cc1ccc2c(c1)OCO2)Cc1cc2ccc(OC)cc2[nH]c1=O | u | -27% | -24% | -63* | -27%
Cc1ccc2c(c1)sc(-c1ccc(N(C)C)cc1)[n+]2C | 3.5µM* | u | u | -96* | u
O=C(CSc1nccn1Cc1ccc(F)cc1)NC1CCCC1 | -16% | -13% | -22% | -65*! | -14%
COc1ccc(S(=O)(=O)Nc2ccc3c(c2)OCO3)cc1 | 27% | i | x | -10 | -5%
CC(=O)c1ccc(F)c(-c2cc(C)cc3c2OC(CNC(=O)c2csc(C)n2)C3)c1 (stereo unspecified) | x | -19% | -17% | x | -15%
O=C1c2ccccc2C(=O)c2c(NCCCN(CCO)CCO)cccc21 | 14µM* | u | u | -103* | -10%
Cc1ccccc1Nc1n[nH]c(=S)s1 | x | -2% | 7% | 3 | -6%
CC(C)(C)c1cc(C(C)(C)C)c2oc(=O)c(-c3nc4ccc(C(=O)O)cc4[nH]3)cc2c1 | x | -8%[7.34 µM] | -21% | 17 | -9%[7.34 µM]
O=C1/C(=C/c2ccccc2F)SC(=S)N1CCC(=O)N1CCCCC1CCO (stereo unspecified) | u | u | -13% | -84* | -26%
COc1ccc(NC(=O)Cn2cnc3ccc(S(=O)(=O)N4CCC(C)CC4)cc3c2=O)cc1Cl | x | -19% | 2% | -33 | -12%
CN(C)CCn1c2c(c(SCC(=O)Nc3ccc(F)cc3F)nc1=O)CCC2 | x | -15%[7.34 µM] | -23% | 3 | -12%[7.34 µM]
CC(C)(C)S(=O)N1C[C@@H]2CC(=O)C=C2[C@H]1CCO (stereo partly specified) | x | x | x | -2 | x
Cc1cccc(Oc2ccc(S(=O)(=O)N3CCCCC3)cc2N)c1 | 13µM* | x | u | -34 | x
O=C(Nc1ccccc1Cl)C1CCCN(S(=O)(=O)c2cccc3cccnc23)C1 (stereo unspecified) | 5% | x | -29% | -17 | x
CCCn1c(/C=C/c2cc[n+](C)cc2)nc2ccccc21 | -18% | i | -4% | u | -13%
CCN1CCN(C(=O)c2ccc3c(c2)N(Cc2c(F)cccc2Cl)C(=O)c2ccccc2S3)CC1 | x | -6%[7.34 µM] | -15% | -24 | -4%[7.34 µM]
O=C(O)CSc1nc2c(c(C(F)(F)F)n1)CCCC2 | 12% | 16% | -8% | -96*! | -3%
Cc1cc2c(C)nc3ccccc3c2o1 | 11µM* | x | -28% | -22 | -35%
CCc1ccc(/C=C2/Sc3ccccc3N(CC(=O)NCCCN3CCOCC3)C2=O)cc1 | u | x | -4% | -60* | x
CCN1CCN(C(=O)c2sc3ncnc(NCC4CCCO4)c3c2C)CC1 (stereo unspecified) | x | -10% | -9% | x | -4%
CC(C)(C)S(=O)N1CCC[C@@H]1c1noc2cc3ccccc3cc12 (stereo partly specified) | x | x | x | -8 | x
O=S(=O)(c1ccccc1)N1[C@@H]2CC[C@@H](C2)[C@H]1c1nc2c(OCC3CCOCC3)cccc2[nH]1 | x | x | x | 1 | x
Clc1ccc(COC(Cn2ccnc2)c2ccc(Cl)cc2Cl)cc1 (stereo unspecified) | u | -10% | 32µM*! | -23 | u
CC(C)Oc1cc(F)ccc1-c1cc(C(=O)NCc2ccccn2)[nH]n1 | x | 0% | -23% | -76* | -5%
SMILES | HCV inh | Vaccinia mCherry | FMDV inh | HCMV inh | VACV Venus inh
O=C(NC1CCCc2c1cnn2-c1ccccc1F)c1ccccn1 (stereo unspecified) | u | x | -21% | -98* | x
COc1ccc(S[C@]2(c3nc(C)no3)CC(=O)N(c3ccc(Cl)cc3)[C@@H]2c2ccc(OC)cc2)cc1 | x | x | x | 9 | x
Cc1cccc(NC(=S)N(CCN2CCOCC2)Cc2cc3cc4c(cc3[nH]c2=O)OCO4)c1 | 9% | -14% | -12% | -21 | -6%
O=C(CSc1nnc(-c2ccco2)n1-c1ccccc1)NCC1CCCO1 (stereo unspecified) | 2% | i | -19% | -69* | -12%
CC[n+]1c(-c2ccccc2)csc1Nc1c(C)n(C)n(-c2ccccc2)c1=O | u | x | -15% | -39 | x
Cc1cccc(N2CCN(C(=O)c3cc4c(=O)[nH]c5ccc(C)cc5c4s3)CC2C)c1 (stereo unspecified) | x | -32% | u | 0 | -31%
COc1cc2c(=O)n(Cc3ccccc3Cl)c(=O)n(CC(=O)Nc3ccc(C)c(C)c3)c2cc1OC | x | -20% | -2% | -6 | -14%
COC(=O)NCC(c1cccnc1)N1CCN(c2ccccc2F)CC1 (stereo unspecified) | 8% | -17% | -19% | 16 | 3%
CCCCCCC(=O)N1C/C=C\C(c2ccc(OC)cc2)N(Cc2ccc(F)cc2)C(=O)[C@H]1Cc1ccccc1 (stereo partly specified) | -20%[8.37 µM] | -9% | u | -93* | u
COc1ccccc1-c1cc(C(F)(F)F)nc(S(C)(=O)=O)n1 | u | x | 32µM* | -104* | x
O=C(COc1ccc2ccccc2c1)Nc1ccncc1 | u | u | -13% | -100* | -21%
COC(=O)[C@H](C)NS(=O)(=O)C1CC1 | x | i | x | x | -14%
Cn1nc(CC(=O)Nc2cccc3ncccc23)c2ccccc2c1=O | u | u | u | -67* | u
CC(=O)c1ccc(NC(=O)c2cc(S(=O)(=O)N3CCOCC3)ccc2C)cc1 | -22% | -4% | u | -15 | 1%
Cc1cc(C(=O)Nc2ccc(Nc3ccccc3)cc2)ccc1[N+](=O)[O-] | 11µM* | i | -23% | -21 | u
Cc1cccc(-c2nc(SCC(=O)Nc3ccc4c(c3)OCCO4)c(-c3ccccc3)[nH]2)c1 | x | -23% | -5% | -31 | -28%
COc1cccc(OC)c1C(=O)Nc1ccc2c(c1)OCCO2 | 12% | x | -3% | -79* | x
Cc1nc(NC(=O)c2ccc(Cl)cc2)nc2cc3c(cc12)OCO3 | 6% | -12% | -22% | -4 | -28%
O=C(COc1cccc2ccccc12)N/N=C/c1ccccc1OCc1ccc(C(=O)O)cc1 | 14% | -3% | -19% | -38 | -6%
COc1cc(OC)c(-c2nc3ccccc3s2)cc1OC | 11µM* | x | -18% | 88 | x
CCCCCCCn1c(=O)c(C(=O)Nc2cnccn2)c(O)c2ccccc21 | u | -9% | -17% | -62* | -8%

Screening results from PubChem.
